Results filed as inconclusive are left out. Calls of active or inactive are those of the source. Rule for the calls: active = hit-call score of the fitted dose curve at least 0.9, where 1 is the maximum; inconclusive = response in the unintended direction; inactive = score below 0.9.
These compounds were tested against chimpanzee Androgen Receptor (AR), AR (gene 747460) (UniProt O97775) (assay: NVS_NR_cAR: NovaScreen (NVS) Nuclear Receptor Binding Assay for chimpanzee Androgen Receptor (AR) (AID 2283346)).
Outline: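 Cell-free radioligand displacement using receptor protein extracted from Sf9/Sf21 cells; bound radioligand measured by scintillation counting 72 hours after chemical dosing. Loss of signal versus DMSO baseline indicates binding; primary screen single-concentration in duplicate at 25 uM, actives followed in concentration series.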

Chain of chimpanzee Androgen Receptor (AR), AR (gene 747460) (O97775 whole entry, looked up): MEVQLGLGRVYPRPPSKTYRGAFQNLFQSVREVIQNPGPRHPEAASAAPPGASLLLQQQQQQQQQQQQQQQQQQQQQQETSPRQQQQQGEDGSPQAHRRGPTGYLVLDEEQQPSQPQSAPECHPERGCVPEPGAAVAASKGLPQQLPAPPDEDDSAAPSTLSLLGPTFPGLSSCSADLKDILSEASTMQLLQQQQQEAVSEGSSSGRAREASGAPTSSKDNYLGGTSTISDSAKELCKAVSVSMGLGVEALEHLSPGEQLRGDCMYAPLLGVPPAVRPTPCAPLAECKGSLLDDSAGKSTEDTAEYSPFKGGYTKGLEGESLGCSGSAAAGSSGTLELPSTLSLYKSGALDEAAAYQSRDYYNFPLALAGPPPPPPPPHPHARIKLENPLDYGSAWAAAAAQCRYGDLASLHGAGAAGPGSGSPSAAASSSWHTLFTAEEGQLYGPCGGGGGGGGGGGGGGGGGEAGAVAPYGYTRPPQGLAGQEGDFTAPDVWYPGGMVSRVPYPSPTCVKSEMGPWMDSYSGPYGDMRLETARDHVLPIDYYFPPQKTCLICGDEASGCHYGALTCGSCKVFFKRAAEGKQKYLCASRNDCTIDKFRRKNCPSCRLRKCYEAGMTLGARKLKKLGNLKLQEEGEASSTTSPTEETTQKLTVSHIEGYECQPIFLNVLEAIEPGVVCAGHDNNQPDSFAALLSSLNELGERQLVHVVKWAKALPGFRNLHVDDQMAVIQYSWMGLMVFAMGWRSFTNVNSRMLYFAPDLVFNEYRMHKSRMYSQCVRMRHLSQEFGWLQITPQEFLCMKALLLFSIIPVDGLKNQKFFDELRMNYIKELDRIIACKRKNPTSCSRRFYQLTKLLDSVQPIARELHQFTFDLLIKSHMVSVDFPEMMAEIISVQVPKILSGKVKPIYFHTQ

SMILES	outcome	AC50
O=NN1CCCC1	inactive	
CC1(C)CN=C(NN=C(/C=C/c2ccc(C(F)(F)F)cc2)/C=C/c2ccc(C(F)(F)F)cc2)NC1		25 µM (active)
O=C(O)CF	inactive	
CCCCc1ccc(O)cc1	inactive	
